SMILES strings stand for the structures. “And” between values parts separate entries of the source, which are not always exact repeats. Equal entries are not always repeated. Inconclusive results are not listed. Where a call stands in place of a potency, no number is given. Some structures have more than one record in an assay (separate samples or runs), and their calls can disagree. The source made the active and inactive calls. Calls come from the whole dose curve; as a rule, active = well fitted inhibition curve with a large enough effect; inconclusive = small, poorly fitted or top-dose-only effect; inactive = no such curve, though single readings can be large or run the other way.
Potency is the fitted concentration of half-maximal effect.

A short description of the assay: NS1 protein of Zika virus - qHTS assay to identify small molecule inhibitors in human HEK 293 cells (AID 1347053). Note: nearly all actives have a fitted effect of over 55% in size. The note with it: HEK293 ZIKV MR766 infection, NS1 TR-FRET, 24 h; series mostly up to 46.1 µM. From the text: National Center for Advancing Translational Sciences [NCATS]
Johns Hopkins University School of Medicine
The non-structural 1 (NS1) protein of zika virus is known to associate with the viral replication complex. This cell-based TR-FRET ZIKV NS-1 assay measures the increased NS-1 protein in human HEK 293 cells after a 24-hour Zika virus infection by a TR-FRET assay readout. A decrease in the Time-resolved fluorescence energy transfer (TR-FRET) signal in this assay by small molecule treatment indicates an inhibitory effect of the small molecule on the expression of Zika virus NS1 correlating with Zika virus replication.
HEK 293 cells were cultured in EMEM (ATCC, Cat. # 30-2003) medium with 10% fetal bovine serum (GE healthcare Life Sciences, Cat. # SH30071.03), and 1% Pen/Strep (Gibco, Cat. # 15140-122). Cells were seeded in the assay plate and incubated at 37 C with 5% CO2 for 20 hours. Compounds were added to cells and incubated for one hour before addition of ZIKV MR766 strain solution to cells (MOI = 0.5). After an incubation at 37 C for 24 hours, the reagent mixture of TR-FRET ZIKV NS1 assay using two anti-ZIKV NS1 antibodies was added to assay plates. The TR-FRET signals in assay plates were measured using an Envision plate reader (PerkinElmer). Data were normalized by using the cell-containing wells without ZIKV as a negative control (0% NS-1) and wells containing ZIKV infected cells as a positive control (100% NS-1 level).
On the technique in general: qHTS replaces the single test concentration by a dilution series.
Take `CC(C)NCC(O)c1ccccc1Cl` (stereo not given): the Potency result was “inactive”.
With `CN(C)CCN(C)CCc1ccc(Cl)c(Cl)c1` the entry was “inactive”; with `CC[N+]1(C)CCCC(OC(=O)C(O)(c2ccccc2)c2ccccc2)C1` (stereo not given), “inactive”; with `CCC(C(N)=O)N1CCCC1=O` (stereo not given), “inactive”.
With `CCC1(C2=NCCN2)Cc2ccccc2O1` (stereo not given) the entry was “inactive”; with `CC(=O)[C@H]1CC[C@H]2[C@@H]3CC[C@H]4C[C@](C)(O)CC[C@]4(C)[C@H]3CC[C@]12C`, “inactive”.
With `Clc1ccc(CCC(Cn2ccnc2)Sc2c(Cl)cccc2Cl)cc1` (stereo not given), the Potency is 14.8 µM (active).
With `CCN(CC)C(=O)N[C@@H]1C=C2c3cccc4[nH]cc(c34)C[C@@H]2N(C)C1` the entry was “inactive”; with `CC(=O)Nc1cc([As](=O)(O)O)ccc1O`, “inactive”.
For the compound `CC(CCc1ccccc1)NC(C)C(O)c1ccc(O)cc1` (stereo not given), the Potency result was “inactive”.
Take `CNCC(O)c1ccc(O)cc1` (stereo not given): the Potency entry is “inactive”.
Under `C=C1C[C@@H]2[C@H](CC[C@]3(C)C(=O)CC[C@@H]23)[C@@]2(C)C=CC(=O)C=C12` stands “inactive”.
Under `CC1OC(C)OC(C)O1` (stereo not given) stands “inactive”; under `CN(C)[C@@H]1C(=O)C(C(N)=O)=C(O)[C@@]2(O)C(=O)C3=C(O)c4c(O)cccc4[C@@](C)(O)[C@H]3C[C@@H]12`, “inactive”.
Regarding `C#CCOC(C(=O)OCCN(C)C)(c1ccccc1)c1ccccc1`, the Potency result is “inactive”.
Under `C=CCN1CC[C@]23c4c5ccc(O)c4O[C@H]2C(=O)CC[C@@]3(O)[C@H]1C5` stands “inactive”; under `CN1C(=S)CN=C(c2ccccc2)c2cc(Cl)ccc21`, “inactive”; under `C[C@@H]1[C@@H](C(=O)C[C@H]2O[C@@H]3O[C@]4(C)CC[C@@H]5[C@H](C)CC[C@@H]([C@H]2C)[C@@]35OO4)O[C@@H]2O[C@]3(C)CC[C@H]4[C@H](C)CC[C@@H]1[C@@]24OO3`, “inactive”.
Under `CCN(CC)CCN1C(=O)CN=C(c2ccccc2F)c2cc(Cl)ccc21` stands “inactive”; under `COc1ccc2c(c1OC)CN1CCc3cc4c(cc3C1C2)OCO4` (stereo not given), “inactive”; under `CN1C[C@H](CNC(=O)OCc2ccccc2)C[C@@H]2c3cccc4c3c(cn4C)C[C@H]21`, “inactive”.
Turning to `CCCC(C)(COC(N)=O)COC(=O)NC(C)C` (stereo not given), the Potency entry was “inactive”.
With `Clc1ccc(COC(Cn2ccnc2)c2ccc(Cl)cc2Cl)cc1` (stereo not given), the Potency entry was “inactive”.
With `Cc1ccc2c(c1)C1CN(C)CCC1N2` (stereo not given) the entry was “inactive”; with `NCC(O)c1ccc(O)cc1` (stereo not given), “inactive”.
In the case of `CN(C)CCc1ccc(O)cc1`, the Potency entry is “inactive”.
With `C[C@]12CCC(=O)C(O)=C1CC[C@@H]1[C@@H]2CC[C@]2(C)C(=O)CC[C@@H]12` the entry was “inactive”; with `Cc1ccc(-c2nc3ccc(C)cn3c2CC(=O)N(C)C)cc1`, “inactive”; with `FC(F)(F)c1cccc(C2=CCN(CCc3ccc4ccccc4c3)CC2)c1`, “inactive”.
Consider `Cc1cccc(C)c1NC(=O)CN1CCCC1=O`, for which the Potency entry was “inactive”.
Under `N#CC(C#N)=Cc1ccc(O)c(O)c1` stands “inactive”.
With `C[C@]12CC[C@H]3[C@@H](CCC4=CC(=O)CC[C@@H]43)[C@@H]1CC[C@@H]2OC(=O)CCc1ccccc1` the entry was “inactive”.
Take `C=C(C)[C@H]1Cc2c(ccc3c2O[C@@H]2COc4cc(OC)c(OC)cc4[C@@H]2C3=O)O1`: the Potency entry was “inactive”.
Under `Cn1c(CCCC(=O)O)nc2cc(N(CCCl)CCCl)ccc21` stands “inactive and 20.9 µM (active)”; under `O=c1oc2ccccc2c(O)c1C(CC(O)c1ccc(-c2ccc(Br)cc2)cc1)c1ccccc1` (stereo not given), “inactive”; under `Nc1ccncc1`, “inactive”.
Under `O=C(NC(O)C(Cl)(Cl)Cl)NC(O)C(Cl)(Cl)Cl` (stereo not given) stands “inactive”.
Turning to `N[C@@H]1C[C@H]1c1ccccc1`, the Potency entry is “inactive”.
As to `COc1ccc(C(=O)c2c(C)n(CCN3CCOCC3)c3ccccc23)cc1`, the Potency entry was “inactive”.
With `CC(C)(C)CC(C)(C)c1ccc(O)cc1` the entry was “inactive”.
